The record followed here is PubChem BioAssay AID743287 (Broad Institute, 2014).

Values joined by “and” are separate entries in the source; they are usually repeats but may differ in a detail not shown here. Identical values can stand only once. About 2,300 (0.62%) of roughly 370,000 compounds were called active.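 Rule for the calls: active = lowest replicate activation of at least 40%, so every replicate reaches that level; inactive = the rest.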 For the sample, actives were picked, then their nearest neighbours and some compounds at random.

The test can be described thus: GLuc luminescence reporter in INS-1E cells, primary screen for activators of glucose-dependent secretion of insulin (AID 743287).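 Note: 0% = median of neutral control wells and 100% = median of IBMX positive control wells.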 The settings on record: INS-1E GLuc reporter insulin secretion, 2-3 h, at 16.6 µM, stronger effect = higher value.
In the case of `O=C(C[C@H]1C[C@H]2c3cc(NC(=O)NC4CCCC4)ccc3O[C@H]2[C@@H](CO)O1)NCc1ccc(-c2ccccc2)cc1`, the activation was -0.703% (inactive).
To `COCC(=O)N(C)C[C@H]1Oc2cc(C#CC(C)C)ccc2S(=O)(=O)N([C@H](C)CO)C[C@@H]1C` belongs 1.27% (inactive).
With `O=C(C1CCCC1)N1CC2(C1)[C@H](c1ccccc1)[C@H](CO)N2CCC(F)(F)F`, the activation was -20.6% (inactive).
To `COc1ccc(S(=O)(=O)N2CCOCC2)cc1NC(=O)CSc1ncnc2ccccc12` belongs 14.3% (inactive); to `CC1CN(Cc2ccccc2)C(=S)NC1=O` (stereo not drawn), 41.2% (active); to `COc1ccc2c3c(n(C)c2c1)[C@@H](CO)NCC31CN(S(=O)(=O)c2cccc(C)c2)C1`, 14.9% (inactive).
For the compound `COc1ccccc1CN1[C@@H]2CNC[C@H]1C2c1ccc(-c2cccc(C#N)c2)cc1` (stereo partly drawn), the activation is 0.586% (inactive) and -8.29% (inactive).
For `COc1ccc2c3c([nH]c2c1)[C@@H](CO)N(C(=O)NC(C)C)CC31CN(C(=O)C2CCCC2)C1`, the activation is 3.69% (inactive).
`COCC(=O)N1CCC2(CC1)CN(C(=O)Nc1ccccc1F)[C@@H](CO)c1c2c2ccc(OC)cc2n1C`: the activation is -10.5% (inactive).
Take `O=S(=O)(NCCc1ccc(Cl)cc1)c1cccs1`: the activation was -20.9% (inactive).
As to `COCCNC(=S)N(Cc1cccnc1)Cc1ccc(OC)c(OC)c1`, the activation is 53.5% (active).
As for `Cn1ncc2c(N3CCCCC3)nc(NCCCO)nc21`, the activation was 60.1% (active).
For `C=CCSc1nc2c(c(=O)[nH]1)C(C(C)C)C(C#N)=C(N)O2` (stereo not drawn), the activation is 71.8% (active).
Turning to `COc1ccc(NC(=O)C2Cc3c(-c4cccc(NC(C)=O)c4)ccnc3O2)cc1OC` (stereo not drawn), the activation is -7.03% (inactive).
`COc1ccc(S(=O)(=O)N(C)CC(=O)Nc2ccc3c(c2)OCCO3)cc1OC`: the activation was 79.4% (active).
On to `CCCNC(=O)N1CCC2(CC1)CN(C(=O)c1cccnc1)[C@@H](CO)c1[nH]c3cc(OC)ccc3c12`, for which the activation was 20.9% (inactive).
With `COc1ccc(C#Cc2cnc3c(c2)C(=O)N([C@H](C)CO)C[C@@H](C)[C@H](CN(C)C(=O)Nc2cccc(OC)c2)O3)cc1`, the activation was 6.97% (inactive).
Consider `C[C@H]1CN([C@@H](C)CO)C(=O)Cc2cc(NC(=O)Cn3cnnn3)ccc2O[C@@H]1CN(C)Cc1ccc(-c2ccccc2)cc1`, for which the activation is -17.4% (inactive).
On to `O=C(COC(=O)c1cccc(Br)c1)Nc1cccc2c1C(=O)c1ccccc1C2=O`, for which the activation is 98% (active).
As to `CCC(=O)N1C[C@@H](C)[C@H](OC)CN(C)C(=O)c2ccc(NC(=O)C3CCOCC3)cc2OC[C@@H]1C`, the activation was 8.65% (inactive).
With `O=C(Cc1cccnc1)N1CC(=O)N2[C@@H](CO)[C@@H](c3ccc(C#CC4CCCCC4)cc3)[C@@H]2C1`, the activation was -3.29% (inactive).
Take `C[C@H]1CCCCO[C@@H](CN(C)Cc2ccc3c(c2)OCO3)[C@@H](C)CN([C@@H](C)CO)C(=O)c2cc(NS(=O)(=O)c3ccc(F)cc3)ccc2O1`: the activation was -26% (inactive).
In the case of `CCOC(=O)c1cc(-c2ccc(Cl)s2)nc2c1c(C)nn2C`, the activation is 60% (active).
Turning to `O=C(C[C@H]1CC[C@H](NC(=O)c2ccncc2)[C@H](CO)O1)Nc1ccccc1`, the activation was 22% (inactive).
In the case of `CO[C@@H]1CN(C)C(=O)c2cc(NC(=O)c3cccc(Oc4ccccc4)c3)ccc2OC[C@H](C)NC[C@@H]1C`, the activation is -6.99% (inactive).
As for `C[C@H]1CN(C)C(=O)c2cccc(N(C)C)c2O[C@@H]1CN(C)C`, the figure is -6.84% (inactive); as for `COc1ccc(-c2ccccc2[C@H]2[C@@H](C#N)N(C(=O)C3CCC3)[C@@H]2CO)cc1`, -4.21% (inactive); as for `COc1cccc(C(=O)OCc2cc(=O)oc3c(C)c(C)ccc23)c1OC`, 8.16% (inactive).
For the compound `CCSc1ncnc2c(C#N)c3n(c12)CCCCC3`, the activation is 47.4% (active).
As for `N#Cc1ccc(OCCCN2CCC(C(O)(c3ccccc3)c3ccccc3)CC2)c(F)c1`, the activation was -32.8% (inactive).
As for `COc1cc2c(cc1OC)/C(=C/C(=O)c1ccc(NC(C)=O)cc1)NCC2`, the figure is 70% (active); as for `O=C(C1CCCCC1)N1C[C@@H]2N[C@H](C1)C2c1ccc(-c2cccc(F)c2)cc1` (stereo partly drawn), 22.3% (inactive) and -4.66% (inactive).
Consider `C=CCc1cccc2cc(C(=O)Nc3ccc(NC(C)=O)cc3)c(=O)oc12`, for which the activation is 6.64% (inactive).
Regarding `CO[C@@H]1CN(C)C(=O)c2ccc(NS(=O)(=O)c3ccc(Cl)cc3)cc2OC[C@@H](C)N(C)C[C@H]1C`, the activation is -6.5% (inactive) and 12.1% (inactive).
With `O=C1N[C@H](c2ccccc2)COCc2cn(nn2)CC[C@@H]1Cc1ccc(Cl)cc1`, the activation is 5.93% (inactive).
Turning to `C=CCN=C1NC(c2cccc(C(F)(F)F)c2)C(C(=O)OC)=C(C)N1C` (stereo not drawn), the activation was -3.97% (inactive).
As for `COc1cccc(-c2cnc3c(c2)C(=O)N([C@H](C)CO)C[C@H](C)[C@H](CN(C)S(=O)(=O)c2cccc(F)c2)O3)c1`, the figure is -6.84% (inactive).
As for `CCC(=O)N1C[C@H](C)[C@H](OC)CN(C)C(=O)c2ccc(NC(=O)Nc3ccc(Cl)cc3)cc2OC[C@H]1C`, the figure is -31.9% (inactive); as for `Cc1nc(N2[C@H](CO)[C@H](c3ccccc3)[C@H]2CNCC2CCC2)sc1C`, 2.74% (inactive); as for `COC(=O)C1=C(C)N(Cc2cccc(C(F)(F)F)c2)C(=NCc2ccccc2)NC1c1ccc(Cl)cc1` (stereo not drawn), 160% (active).
As to `COC(=O)c1c(C)oc(C)c1S(=O)(=O)Nc1ccc(C(C)C)cc1`, the activation is 52.6% (active).
Turning to `Cc1ccc2[nH]c(=O)c(CN(C)S(=O)(=O)c3cccc4nonc34)cc2c1`, the activation was 6.21% (inactive).
For the compound `COc1ccc(NC(=O)Nc2ccc3c(c2)C(=O)N([C@@H](C)CO)C[C@@H](C)[C@@H](CN(C)C(=O)Nc2ccc(F)cc2)OCCCC[C@@H](C)O3)cc1`, the activation was -7.03% (inactive).
With `C[C@H](CO)N1C[C@H](C)[C@@H](CN(C)CC2CC2)Oc2ccc(NS(=O)(=O)c3cn(C)cn3)cc2CC1=O`, the activation was 9.55% (inactive).
As for `COc1cccc(C#Cc2ccc3c(c2)[C@H]2[C@H](CCN2C(=O)CC2CC2)[C@H](CO)N3)c1`, the figure is 0.458% (inactive); as for `O=C(c1cnccn1)N1CC(=O)N2[C@H](C1)[C@@H](c1ccc(C3=CCCCC3)cc1)[C@@H]2CO`, -9.9% (inactive); as for `CC(C)CC#Cc1ccc2c(c1)O[C@H](CN(C)Cc1cccnc1)[C@H](C)CN([C@@H](C)CO)S2(=O)=O`, -26.2% (inactive).
Turning to `Cc1nnc(NC(=O)CSc2nc(C3CCCCC3)nc3ccccc23)s1`, the activation was 16.1% (inactive).
As for `CC(C)CC#Cc1ccc([C@H]2[C@H]3CN(C(=O)c4cnccn4)CC(=O)N3[C@H]2CO)cc1`, the figure is 54.1% (active); as for `CN1C(=O)c2cc(NC(=O)C3CCC3)ccc2OC[C@@H]2O[C@@H](CC(=O)NCc3ccccc3F)CC[C@@H]21`, 19.7% (inactive); as for `COc1ccc2c3c([nH]c2c1)[C@H](CO)N(CC1CC1)CC31CN(C(=O)Nc2cccc(F)c2)C1`, -17.2% (inactive).
Regarding `CNC[C@H]1Oc2ccccc2CC(=O)N(C)C[C@H]1C`, the activation was 13.7% (inactive).
To `CO[C@@H]1CN(C)C(=O)c2ccc(NC(=O)Nc3ccccc3)cc2OC[C@@H](C)N(C(=O)Nc2c(C)noc2C)C[C@@H]1C` belongs -0.32% (inactive); to `CNC(=S)N/N=C/c1ccc(N2CCOCC2)s1`, 8.01% (inactive); to `C[C@H](CO)N1C[C@H](C)[C@@H](CN(C)C(=O)Cc2ccncc2)Oc2ncc(C#CCN(C)C)cc2C1=O`, 36.3% (inactive).
As to `CCOC(=O)C1(Cc2cccc(OC)c2)CCN(C(C)COC)CC1` (stereo not drawn), the activation was 5.01% (inactive).
To `CC(=O)Nc1cc(-c2cccc(CO)c2)cn2c(-c3cccc(C(F)(F)F)c3)cnc12` belongs -3.82% (inactive); to `Cc1ccc2c(C)c(C(=O)N(C)CCC3CCCCO3)oc2c1C` (stereo not drawn), 0.532% (inactive); to `CCOc1ccc(NC(=O)CSc2nc3ccccc3c(=O)n2Cc2cccs2)cc1`, 60.2% (inactive).
For `CN(C)C(=O)c1ccc(-c2ccc(C3[C@@H]4CN(C(=O)Nc5ccccc5)C[C@H]3N4)cc2)cc1` (stereo partly drawn), the activation was -5.33% (inactive).
With `N#Cc1cccc(-c2ccc([C@H]3[C@@H](CO)N[C@@H]3CNC(=O)C3CCC3)cc2)c1`, the activation is 7.07% (inactive).
As for `O=C(COc1ccc(-c2ccccc2)cc1)NN=C1CCCC1`, the activation was 11% (inactive).
For the compound `CCCCc1nc(NCc2ccccc2)c(C#N)c2c1CCCC2`, the activation was -17.4% (inactive).
To `COc1ccc(CCNC(=O)NS(=O)(=O)c2ccc(C)cc2)cc1OC` belongs 58.1% (active).
Take `CCCNC(=O)N1C[C@@H](O)COC[C@H]2O[C@H](CC(=O)N3CCC(Cc4ccccc4)CC3)CC[C@@H]21`: the activation is 2.87% (inactive).
As for `COC(=O)C1=C(C)NC(=S)NC1c1ccc(OC)cc1` (stereo not drawn), the activation was 140% (active).
To `C[C@H](CO)N1C[C@H](C)[C@@H](CN(C)C(=O)C2CCCCC2)OCCCC[C@H](C)Oc2ccc(N(C)C)cc2C1=O` belongs -2.98% (inactive).
In the case of `C[C@H](CO)N1C[C@H](C)[C@@H](CN(C)C(=O)Nc2cc(F)ccc2F)Oc2cc(C#CC3CC3)ccc2S1(=O)=O`, the activation is -8.09% (inactive).
With `CCCCOC(=O)c1ccc(NC(c2ccc(C)cc2)P(=O)(OC)OC)cc1` (stereo not drawn), the activation is -63.4% (inactive).
Turning to `COCC(=O)Nc1ccc2c(c1)OC[C@H](C)NC[C@@H](C)[C@H](OC)CN(C)C2=O`, the activation is -5.25% (inactive).
On to `O=C(c1ccccc1F)N1CC(=O)N2[C@H](CO)[C@H](c3ccc(-c4cccnc4)cc3)[C@H]2C1`, for which the activation was 27.6% (inactive).
In the case of `C[C@@H]1CN([C@H](C)CO)C(=O)c2cccc(NC(=O)CCCCCC(=O)Nc3ccccc3N)c2O[C@H]1CN(C)CC1CCCCC1`, the activation is -3.22% (inactive).
To `COc1cccc(-c2ccc3n(c2=O)C[C@@H]2[C@@H](CO)[C@H](C(=O)NC4CCC4)[C@H]3N2C)c1` belongs 7.74% (inactive).
